Measured values taken from the supplement of paper PMC3545927.
The list shows a part of the results. The hit rate among all sequences tested is not known here.

Biological target: furin, P09958
Test: furin cleavage Z-score vs untreated control; higher = more cleavage, active = 3.5 or more, inactive = 1 or less, 8 variable residues between constant flanks
Procedure, shortened: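 Purified furin cleaved 8-mer peptides that were fused to a cDNA oligonucleotide and held on magnetic beads by their N-terminus. Each 0.01 ml reaction used a 1:10 enzyme:substrate ratio in 50 mM HEPES pH 7.5 with CaCl2 and NaCl and ran 7.5, 15 or 30 min. Released DNA was adapter-tagged by PCR and sequenced, and read counts gave abundance. The cleavage Z-score came from log counts against furin-free reactions, lowess-adjusted and scaled by median absolute deviation.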

furin, P09958, sequence (P09958 whole entry): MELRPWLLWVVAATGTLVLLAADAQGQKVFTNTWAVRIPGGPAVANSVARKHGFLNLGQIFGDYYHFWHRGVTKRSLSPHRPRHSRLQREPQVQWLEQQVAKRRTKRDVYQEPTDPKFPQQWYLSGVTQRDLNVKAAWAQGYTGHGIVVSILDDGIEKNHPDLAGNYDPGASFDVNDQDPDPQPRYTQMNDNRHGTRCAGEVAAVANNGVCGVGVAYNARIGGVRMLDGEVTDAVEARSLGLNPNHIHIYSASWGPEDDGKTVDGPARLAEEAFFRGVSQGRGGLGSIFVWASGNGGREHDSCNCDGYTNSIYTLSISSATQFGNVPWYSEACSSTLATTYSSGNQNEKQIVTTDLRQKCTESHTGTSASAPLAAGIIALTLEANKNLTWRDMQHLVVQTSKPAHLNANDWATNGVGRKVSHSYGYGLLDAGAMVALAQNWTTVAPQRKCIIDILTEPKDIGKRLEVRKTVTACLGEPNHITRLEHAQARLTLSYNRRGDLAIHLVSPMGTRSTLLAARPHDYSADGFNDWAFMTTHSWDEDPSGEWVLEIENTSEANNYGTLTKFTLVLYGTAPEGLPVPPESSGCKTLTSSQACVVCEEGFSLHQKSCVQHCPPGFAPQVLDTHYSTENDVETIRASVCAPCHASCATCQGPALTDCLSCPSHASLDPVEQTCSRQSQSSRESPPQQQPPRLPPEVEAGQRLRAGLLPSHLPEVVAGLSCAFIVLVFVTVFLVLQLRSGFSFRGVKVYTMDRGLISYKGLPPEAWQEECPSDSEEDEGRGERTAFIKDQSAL

B1: HC1218 (peptide)
chain: CAQVPSPEFFAGNASASA
- furin cleavage Z-score (7.5 min): -1.13 (inactive)
- furin cleavage Z-score (15 min): -0.661 (inactive)
- furin cleavage Z-score (30 min): 0.459 (inactive)

B2: HC838 (peptide)
chain: CAVTVPHPNIAGNASASA
- furin cleavage Z-score (7.5 min): 0.905 (inactive)
- furin cleavage Z-score (15 min): 1.12
- furin cleavage Z-score (30 min): 1.65

B3: HC361 (peptide)
chain: CASLLAPGAKAGNASASA
- furin cleavage Z-score (7.5 min): -0.751 (inactive)
- furin cleavage Z-score (15 min): -1.11 (inactive)
- furin cleavage Z-score (30 min): -0.788 (inactive)

B4: FS-2126 (peptide)
chain: CAMKRRSVTMAGNASASA
- furin cleavage Z-score (7.5 min): 1.48
- furin cleavage Z-score (15 min): 0.933 (inactive)
- furin cleavage Z-score (30 min): 2.48

B5: FS-1814 (peptide)
chain: CAVERRSVNKAGNASASA
- furin cleavage Z-score (7.5 min): -1.15 (inactive)
- furin cleavage Z-score (15 min): -0.638 (inactive)
- furin cleavage Z-score (30 min): -0.108 (inactive)

B6: FS-1669 (peptide)
chain: CADKRRSVRIAGNASASA
- furin cleavage Z-score (7.5 min): 0.236 (inactive)
- furin cleavage Z-score (15 min): -0.291 (inactive)
- furin cleavage Z-score (30 min): 0.74 (inactive)

B7: FU7 (peptide)
chain: CARKPRCGNPAGNASASA
- furin cleavage Z-score (7.5 min): 0.143 (inactive)
- furin cleavage Z-score (15 min): 2
- furin cleavage Z-score (30 min): 0.939 (inactive)

B8: FS-2881 (peptide)
chain: CARAERKTEIAGNASASA
- furin cleavage Z-score (7.5 min): -0.287 (inactive)
- furin cleavage Z-score (15 min): 1.15
- furin cleavage Z-score (30 min): -0.302 (inactive)

B9: FS-2702 (peptide)
chain: CARKRRSVNPAGNASASA
- furin cleavage Z-score (7.5 min): 11.8 (active)
- furin cleavage Z-score (15 min): 12.1 (active)
- furin cleavage Z-score (30 min): 9.6 (active)

B10: FS-833 (peptide)
chain: CANKRRSVRFAGNASASA
- furin cleavage Z-score (7.5 min): 5.74 (active)
- furin cleavage Z-score (15 min): 7.19 (active)
- furin cleavage Z-score (30 min): 8.22 (active)

B11: FS-2614 (peptide)
chain: CARTQRSTEIAGNASASA
- furin cleavage Z-score (7.5 min): 1.54
- furin cleavage Z-score (15 min): 2.65
- furin cleavage Z-score (30 min): 3.99 (active)

B12: HC2364 (peptide)
chain: CAEVPCHIPSAGNASASA
- furin cleavage Z-score (7.5 min): 0.695 (inactive)
- furin cleavage Z-score (15 min): 0.0124 (inactive)
- furin cleavage Z-score (30 min): 0.569 (inactive)

B13: HC364 (peptide)
chain: CAAKQNVQLIAGNASASA
- furin cleavage Z-score (7.5 min): 1.11
- furin cleavage Z-score (15 min): 2.16
- furin cleavage Z-score (30 min): -0.868 (inactive)

B14: HC834 (peptide)
chain: CAATATPPGSAGNASASA
- furin cleavage Z-score (7.5 min): -1.04 (inactive)
- furin cleavage Z-score (15 min): -0.000581 (inactive)
- furin cleavage Z-score (30 min): -0.987 (inactive)

B15: FS-1114 (peptide)
chain: CADGGRPPRSAGNASASA
- furin cleavage Z-score (7.5 min): 2.6
- furin cleavage Z-score (15 min): 2.51
- furin cleavage Z-score (30 min): 3.55 (active)

B16: FS-733 (peptide)
chain: CAVFERVSRSAGNASASA
- furin cleavage Z-score (7.5 min): 5.52 (active)
- furin cleavage Z-score (15 min): 7.31 (active)
- furin cleavage Z-score (30 min): 6.35 (active)

B17: FS-1300 (peptide)
chain: CAAKQRERRYAGNASASA
- furin cleavage Z-score (7.5 min): 9.27 (active)
- furin cleavage Z-score (15 min): 10.1 (active)
- furin cleavage Z-score (30 min): 7.92 (active)

B18: FS-1507 (peptide)
chain: CAADHRFYRYAGNASASA
- furin cleavage Z-score (7.5 min): -0.685 (inactive)
- furin cleavage Z-score (15 min): -0.762 (inactive)
- furin cleavage Z-score (30 min): 0.166 (inactive)

B19: FS-1055 (peptide)
chain: CAQGGRPPRPAGNASASA
- furin cleavage Z-score (7.5 min): -0.328 (inactive)
- furin cleavage Z-score (15 min): -0.378 (inactive)
- furin cleavage Z-score (30 min): 0.24 (inactive)

B20: FS-1301 (peptide)
chain: CAAKQRPPRSAGNASASA
- furin cleavage Z-score (7.5 min): 8.85 (active)
- furin cleavage Z-score (15 min): 8.91 (active)
- furin cleavage Z-score (30 min): 7.56 (active)

B21: HC23 (peptide)
chain: CAMEECVQHLAGNASASA
- furin cleavage Z-score (7.5 min): 0.873 (inactive)
- furin cleavage Z-score (15 min): 1.67
- furin cleavage Z-score (30 min): 1.34

B22: HC460 (peptide)
chain: CASGPWITPRAGNASASA
- furin cleavage Z-score (7.5 min): -0.377 (inactive)
- furin cleavage Z-score (15 min): 1.52
- furin cleavage Z-score (30 min): -0.355 (inactive)

B23: FS-223 (peptide)
chain: CADGGRVSRSAGNASASA
- furin cleavage Z-score (7.5 min): 3.4
- furin cleavage Z-score (15 min): 4.59 (active)
- furin cleavage Z-score (30 min): 5.66 (active)

B24: FS-1216 (peptide)
chain: CAITNRPPRSAGNASASA
- furin cleavage Z-score (7.5 min): 2.7
- furin cleavage Z-score (15 min): 5.07 (active)
- furin cleavage Z-score (30 min): 2.23

B25: FS-1217 (peptide)
chain: CAITSRIIRSAGNASASA
- furin cleavage Z-score (7.5 min): 9.87 (active)
- furin cleavage Z-score (15 min): 8.44 (active)
- furin cleavage Z-score (30 min): 6.88 (active)

B26: HC1897 (peptide)
chain: CATTPCSSSWAGNASASA
- furin cleavage Z-score (7.5 min): -0.808 (inactive)
- furin cleavage Z-score (15 min): 1.71
- furin cleavage Z-score (30 min): -0.0324 (inactive)

B27: HC1963 (peptide)
chain: CAEATTPCSGAGNASASA
- furin cleavage Z-score (7.5 min): -1.21 (inactive)
- furin cleavage Z-score (15 min): -0.00595 (inactive)
- furin cleavage Z-score (30 min): 0.567 (inactive)
